Test results published in PubChem BioAssay AID602252 (Broad Institute, 2012).
About 2,700 (0.9%) of roughly 300,000 compounds were called active. The full list was thinned out, with actives kept by preference. Values without a mark were called inactive.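 The calls were made as follows: active = mean inhibition of at least 30% with at least half of replicates also reaching 30%; inconclusive = no clear call, values can overlap the other calls; inactive = the rest.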

These compounds were tested against Golgi-associated PDZ and coiled-coil motif-containing protein (Homo sapiens) (UniProt Q9HD26) (assay: blockade of CAL PDZ-reporter peptide interaction – biochemical, fluorescence polarization, untagged CAL PDZ, HTS, primary screen (AID 602252;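 also: 0% = DMSO neutral control and 100% = excess unlabeled competitor peptide PRC23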)). Conditions: purified CAL PDZ, TMR-peptide fluorescence polarization, 1 h; at 24.9 µM; active compounds read high.

SMILES	inhibition
CCOc1ccc(CCNC(=O)COC(=O)C2CCN(S(=O)(=O)c3ccccc3)CC2)cc1OCC	-1.05%
CCCn1c(=O)c(C(=O)Nc2cc(C)ccn2)c(O)c2ccccc21	-3.7%
O=C(COC(=O)c1ccccn1)NNC(=O)c1ccc(Br)cc1	-0.344%
CC12CCCCC1=CC(=O)CC2 (stereo unspecified)	28.3%
Cc1cccc(NC(=O)c2cccc(S(=O)(=O)N3CCCC3)c2)n1	-2.35%
CN(c1ccccc1)S(=O)(=O)c1ccc(NC(=O)COc2ccccc2)cc1	-1.05%
CCOc1ccc(NC(=O)CN(C)CC(=O)Nc2cccc(Cl)c2C)cc1OCC	-7.09%
CCCCNC(=O)c1ccc(-n2c(=S)[nH]c3ccccc3c2=O)cc1	41.5% (active)
Cc1ccc(NC(=O)C2CCC(C(C)(C)C)CC2)cc1S(=O)(=O)N1CCOCC1 (stereo unspecified)	-5.24%
COc1cccc(NC(=O)C(=O)c2cn(CC(=O)N3CCOCC3)c3ccccc23)c1	-2.58%
O=C(O)CN(Cc1ccco1)S(=O)(=O)c1ccccc1	-2.04%
Cc1cccc(OCC(=O)OCC(=O)Nc2ccc(Cl)cn2)c1	74.8% (active)
C=CC(COCc1ccccc1)N(CC(=O)OC)S(=O)(=O)c1cc(Br)ccc1OC (stereo unspecified)	-5.08%
CC(OC(=O)CCCOc1ccccc1)C(=O)Nc1ccc(Cl)cn1 (stereo unspecified)	-3.1%
O=c1oc2ccccc2c(=O)c2ccccc12	39.9% (active)
COC(=O)c1ccc(NC(=O)Nc2ccc(C)cc2)cc1	-0.88%
Cn1nc(C(C)(C)C)c([N+](=O)[O-])c1C(N)=O	-0.311%
Cc1onc(-c2c(F)cccc2Cl)c1C(=O)OCC(=O)N1C(C)CCCC1C (stereo unspecified)	-2.47%
CN(c1ccccc1)S(=O)(=O)c1cc(C(=O)N2CCN(c3ncccn3)CC2)ccc1Cl	-2.36%
O=[N+]([O-])c1cccc(S(=O)(=O)NCc2ccccn2)c1	-3.81%
S=C(c1ccccc1)N1CCCC1	-2.69%

SMILES	inhibition
CSc1ccc(-c2c(C#N)c(N)nc3c2c(C)nn3-c2ccccc2)cc1	-0.521%
Cc1ccc(OCC(=O)Nc2ccc(S(=O)(=O)Nc3ccccn3)cc2)cc1	-5.23%
O=C(Cc1ccc(NC(=O)C2CCCN(C(=O)CCc3ccccc3)C2)cc1)Nc1ccc(C(=O)N2CCOCC2)cc1 (stereo unspecified)	-8.09%
Cc1ccc(S(=O)(=O)NCCC(c2ccccc2)c2ccccc2)cc1C(=O)O	3.3%
CC(=O)CSc1nc(CCc2ccccc2)c(C#N)c(=O)[nH]1	-3.06%
FC(F)(F)c1ccc(-c2cccc3c2C2CC3CCN2Cc2ccccc2)cc1 (stereo unspecified)	-2.76%
COC[C@@H]1NS(=O)(=O)c2ccc(Br)cc2O[C@H]1c1ccccc1	-7.2%
COC1C(CO)OC(n2cnc3c(=S)nc(N)[nH]c32)C1O (stereo unspecified)	-4.66%
OC(CNCCc1ccc(Cl)cc1Cl)COc1ccccc1 (stereo unspecified)	64.2% (active)
CCOC(=O)C(=O)Nc1nc(-c2ccccc2)c(CC)s1	65.4% (active)
O=C(CSc1nnc(CNC(=O)c2ccc(F)cc2)o1)Nc1ccc2c(c1)OCO2	74.1% (active)
COc1ccc(C2=Nn3c(nnc3-c3ccccc3OC)SC2)cc1OC1CCCC1	-2.41%
CC(C)n1cnc2c(NCc3ccccc3)cc(OCC3CCN(C)CC3)cc21	3.01%
O=C(OCC(=O)N1CCN(C(=O)c2ccco2)CC1)c1c(Cl)cccc1Cl	-0.558%
COc1cc(C)ccc1OCC(=O)OCC(=O)c1ccc[nH]1	3.54%
Fc1ccccc1-c1cc2cc3c(cc2cn1)OCO3	-3.15%
Cc1ccc(S(=O)(=O)N2CCN(C(=O)Cn3c(=O)cnc4ccccc43)CC2)c(C)c1	-10.5%
CSCCC(NC(=O)c1ccccc1)C(=O)N1CCCCCCC1 (stereo unspecified)	-1.09%
CCN1C[C@@H]2[C@@H]3C(=O)N(C)C(=O)[C@@H]3[C@](C)(C1=O)N2C(=O)c1ccccc1	-2.56%
CCOc1ccc(NC(=O)CN(C)CC(=O)NC(C)c2ccccc2)cc1OCC (stereo unspecified)	39.5% (active)
O=C(COC(=O)c1ccco1)Nc1ccc(Cl)cn1	-5.62%

SMILES	inhibition
Cc1ccc(C2(C)NC(=O)N(CC(=O)N3CC(=O)Nc4ccccc43)C2=O)cc1 (stereo unspecified)	-3.12%
Cc1sc2ncnc(N3CCC(C(=O)Nc4ccc(F)cc4Cl)CC3)c2c1C	-2.24%
Cc1ccc(C(=O)N2CCCC(c3ccccc3)=N2)cc1	4.38%
O=C(COC(=O)C12CC3CC(CC(O)(C3)C1)C2)NC12CC3CC(CC(C3)C1)C2	-5.51%
Cc1ccc(NC(=S)N2CCCC(c3ccccc3)=N2)cc1	38.9% (active)
N#CC1=C(N)Oc2cc(N)ccc2C1c1ccccc1 (stereo unspecified)	2.39%
CCc1nnc(NC(=O)c2cc(S(=O)(=O)N3CCCCC3)ccc2C)s1	77.7% (active)
O=C(NC1CCCC1)C1CC(=O)N(c2ccc(F)cc2)C1 (stereo unspecified)	53.1% (active)
Cc1ccc(C(=O)NCC(c2cccs2)N(C)C)cc1S(=O)(=O)N1CCOCC1 (stereo unspecified)	47.1% (active)
COc1cc(C(=O)OCC(=O)NC23CC4CC(CC(C4)C2)C3)cc(OC)c1OC	-3.34%
CCc1ccc(CN(C)C(C)C(=O)Nc2ccc(S(=O)(=O)N3CCCC3)cc2)cc1 (stereo unspecified)	2.24%
COc1ccc(Nc2ncnc3sc(-c4ccccc4)cc23)c(OC)c1	179% (active)
CCCCN(C(=O)CSCc1ccc(C)cc1)c1c(N)n(Cc2ccccc2)c(=O)[nH]c1=O	-2.71%
COc1cccc(CC(=NO)c2cccc(OC)c2)c1	-7.29%
CCN(CC)S(=O)(=O)c1ccc(N2CCOCC2)c(NC(=O)C(C)Oc2ccc(F)cc2)c1 (stereo unspecified)	-9.92%
COc1ccc(CC(=O)NC(C)c2ccc(Cl)c(Cl)c2)cc1S(=O)(=O)N1CCOCC1 (stereo unspecified)	-1.91%
COc1ccc(/C=C(/NC(=O)c2ccccc2)C(=O)Nc2cccc(C(=O)O)c2)cc1	-4.34%
Cc1ccc(N=Cc2c(O)cc(C)oc2=O)c(C)c1	-1.38%
CN(C)S(=O)(=O)c1cccc(NC(=O)COC(=O)/C=C/c2cccs2)c1	-0.792%
